The values that follow come from PubChem BioAssay (NCATS).

Structures are written as SMILES. Records with an inconclusive call do not appear. A number with no mark means an inactive call. Active and inactive are the calls of the source. Calls come from the whole dose curve; as a rule, active = well fitted cell-killing curve with a large enough effect; inconclusive = small, poorly fitted or top-dose-only effect, or effect the other way; inactive = no such curve, though single readings can be large or run the other way.
Potency is the fitted concentration of half-maximal effect.

The assay is described as follows: Quantitative High-Throughput drug screen in 47 multiple myeloma cell lines against the NCATS MIPE library collection: INA6_PLB cell viability assay (AID 1918965; note: nearly all actives have a fitted effect of over 55% in size). The settings on record: INA6 myeloma viability, CellTiter-Glo ATP luminescence, 48 h; series mostly up to 45.8 µM; viability (% of control): at the top concentration. From the text:
PI: Beverly A. Mock Ph.D.
Laboratory of Cancer Biology and Genetics,
Center for Cancer Research, National Cancer Institute,
National Institute of Health, Bethesda, Maryland
Drug resistance and disease progression are common in multiple myeloma (MM) patients, underscoring the need for new therapeutic combinations. […] We hypothesized that effective combinations would reduce MYC expression and enhance p16 activity. […] These preclinical data identify potentially useful drug combinations for evaluation in drug-resistant MM and reveal potential mechanisms of combined drug sensitivity.
Described herein is the primary MIPE qHTS used to cherrypick compounds. Validated compounds were then further tested for potential synergistic activiy.
[1] Peat TJ, Gaikwad SM, Dubois W, Gyabaah-Kessie N, Zhang S, Gorjifard S, Phyo Z, Andres M, Hughitt VK, Simpson RM, Miller MA, Girvin AT, Taylor A, Williams D, D'Antonio N, Zhang Y, Rajagopalan A, Flietner E, Wilson K, Zhang X, Shinn P, Klumpp-Thomas C, McKnight C, Itkin Z, Chen L, Kazandijian D, Zhang J, Michalowski AM, Simmons JK, Keats J, Thomas CJ, Mock BA. Drug combinations identified by high-throughput screening promote cell cycle transition and upregulate Smad pathways in myeloma. Cancer Lett. 2023 Aug 1;568:216284. doi: 10.1016/j.canlet.2023.216284. Epub 2023 Jun 24. PMID: 37356470; PMCID: PMC10408729.
SEQUENCE No. (e.g., 1, 2, 3, etc.); […] (e.g., Cells, Incubation, Reagent, etc.); VALUE and DESCRIPTION.
1; Cells; 5 uL; white, solid bottom 1536-well Greiner assay plate.
2; Compounds; 23 nL; Kalypsis pin tool (Wako USA) equipped with a 1536-well pin head to transfer to the assay plates.
3; Incubation; 48 hours; 37C incubation.
4; Reagent;5uL; CellTiter Glo (Promega).
5; Detector; 425V; Luminescence; Viewlux PerkinElmer.
NOTES (numbers refer to Sequence numbers above)
1. The cell-based screening methods employed in this study were like those previously published. Briefly, the corresponding myeloma cell lines were screened in 1,536-well plates with 500 cells, 5-uL per well for inhibition of cell viability (assessed by measuring ATP levels with CellTiterGlo).
2. NCATS MIPE 4.0 library of approved and investigational drugs were added using the Kalypsis pin tool. Wells treated with DMSO only for 100% viability and media only wells for 0% viability were used as controls.
3. The assay plates were covered and incubated for 48 hours in a 37C, 5% CO2 incubator with controlled humidity.
4. After 48 hours, CellTilter-GloTM luminescent substrate mix (Promega) reagent was added to the assay plate and plates we incubated for 5 min at room temperature.
5. Signal was measured as median relative luminescence units on a ViewLux (PerkinElmer) multiplate reader.
[1] Heske CM, Davis MI, Baumgart JT, Wilson K, Gormally MV, Chen L, Zhang X, Ceribelli M, Duveau DY, Guha R, Ferrer M, Arnaldez FI, Ji J, Tran HL, Zhang Y, Mendoza A, Helman LJ, Thomas CJ. Matrix Screen Identifies Synergistic Combination of PARP Inhibitors and Nicotinamide Phosphoribosyltransferase (NAMPT) Inhibitors in Ewing Sarcoma. Clin Cancer Res. 2017 Dec 1;23(23):7301-7311. doi: 10.1158/1078-0432.CCR-17-1121. Epub 2017 Sep 12. PMID: 28899971; PMCID: PMC6636827.
Background: ATP-based viability assays read luminescence as a measure of living cells.
For `Cc1cccc(CN2CCN(C(c3ccccc3)c3ccc(Cl)cc3)CC2)c1` (stereo not given), the Potency is 16.6 µM (active).
For `O=C(NCC1CCCCN1)c1cc(OCC(F)(F)F)ccc1OCC(F)(F)F` (stereo not given), the Potency was 13.2 µM (active).
Consider `S=c1nc[nH]c2nc[nH]c12`, for which the Potency is 1.87 µM (active).
On the same count and under the same terms, next, `CCc1nc(N)nc(N)c1-c1ccc(Cl)cc1`: 10.5 µM (active); `CN(C)[C@@H](CCOc1cccc2ccccc12)c1ccccc1`: 18.7 µM (active).
Turning to `COc1cc2nc(N3CCN(C(=O)C4CCCO4)CC3)nc(N)c2cc1OC` (stereo not given), the “viability (% of control)” value was 105%.
As for `Oc1ccc2ccccc2c1SSc1c(O)ccc2ccccc12`, the Potency is 5.9 µM (active).
For `Nc1ccc(S(N)(=O)=O)cc1`, the “viability (% of control)” value is 157%.
As for `CCCCCCCCOc1ccccc1C(=O)Nc1ccc(C(=O)OCC[N+](C)(CC)CC)cc1`, the Potency was 18.7 µM (active).
Consider `CN(C)CCc1c[nH]c2ccc(Cn3cncn3)cc12`, for which the Potency is 1.66 µM (active).
For the compound `O=Nc1c(-c2c(O)[nH]c3cc(Br)ccc23)[nH]c2ccccc12`, the Potency is 0.526 µM (active).
Take `Clc1ccc2c(N3CCN(CCCN4CCN(c5ccnc6cc(Cl)ccc56)CC4)CC3)ccnc2c1`: the “viability (% of control)” value was 130% [at 23.2 µM].
For `COc1ccccc1N1CCN(CCN(C(=O)C2CCCCC2)c2ccccn2)CC1`, the Potency is 3.72 µM (active).
Turning to `CCCCCCCCCCCCCCCCCCCCCCO`, the “viability (% of control)” value is 144%.
For the compound `C[C@H](Cc1ccc(O)c(O)c1)[C@@H](C)Cc1ccc(O)c(O)c1`, the Potency is 9.35 µM (active).
With `Cc1ccc(Nc2nccc(N(C)c3ccc4c(C)n(C)nc4c3)n2)cc1S(N)(=O)=O`, the Potency is 3.72 µM (active).
Consider `CN(C)C(=O)[C@H](O)[C@H](Cc1ccccc1)NC(=O)c1cc2cc(Cl)ccc2[nH]1`, for which the Potency is 0.833 µM (active).
`Nc1nc(OCc2ccccc2)c2[nH]cnc2n1`: the Potency was 18.7 µM (active).
As to `CC1(C)C(=O)N(CCN2CCC(C(=O)c3ccc(F)cc3)CC2)c2ccccc21`, the Potency is 1.66 µM (active).
Turning to `CS(=O)(=O)OCCCCOS(C)(=O)=O`, the “viability (% of control)” value is 210%.
Turning to `CN(C)c1ccc2nc3ccc(=[N+](C)C)cc-3sc2c1`, the Potency was 1.48 µM (active).
Take `Cc1cc(Cl)ccc1OCCCC(=O)NO`: the Potency is 7.43 µM (active).
Regarding `Cc1nc2n(c(=O)c1CCN1CCC(c3noc4cc(F)ccc34)CC1)CCCC2`, the “viability (% of control)” value was 110%.
Consider `CCCCC(CC)COC(=O)C(C#N)=C(c1ccccc1)c1ccccc1` (stereo not given), for which the Potency was 9.35 µM (active).
On the same count and under the same terms, the same measure for `Oc1ccc(-c2nc(-c3ccc(F)cc3)c(-c3ccncc3)[nH]2)cc1`: 14.8 µM (active).
In the case of `Clc1ccc(C(Cn2ccnc2)OCc2c(Cl)cccc2Cl)c(Cl)c1` (stereo not given), the Potency was 29.6 µM (active).
For the compound `CC(=O)NC[C@H]1CN(c2ccc(N3CCOCC3)c(F)c2)C(=O)O1`, the “viability (% of control)” value was 167%.
As for `CN1CCC(=C2c3ccccc3CCc3sccc32)CC1`, the Potency was 16.6 µM (active).
`Cc1nc(Nc2ncc(C(=O)Nc3c(C)cccc3Cl)s2)cc(N2CCN(CCO)CC2)n1`: the Potency is 0.0833 µM (active).
For the compound `Cc1cc(=O)c2c(O)c3c(O)cc(=O)c4c3c3c(cc(O)c1c23)C(C)(C)C=4O`, the Potency was 0.418 µM (active).
Take `CC1Cc2ccccc2N1NC(=O)c1ccc(Cl)c(S(N)(=O)=O)c1` (stereo not given): the “viability (% of control)” value was 112%.
Turning to `COCCCN1CCC(NC(=O)c2cc(Cl)c(N)c3c2OCC3)CC1`, the Potency is 18.7 µM (active).
As for `O=C(O)CCNC(=O)c1ccc(N=Nc2ccc(O)c(C(=O)O)c2)cc1`, the “viability (% of control)” value was 167%.
Still for that read-out and setting: the same measure for `COc1ccc2cc([C@H](C)C(=O)O)ccc2c1`: 173%.
As for `C[C@@H](N)C1CCC(C(=O)Nc2ccncc2)CC1` (stereo not given in full), the Potency is 18.7 µM (active).
Same read-out and setting: next, `Clc1ccc(C(Cn2ccnc2)OCc2ccsc2Cl)c(Cl)c1` (stereo not given): 26.4 µM (active).
Turning to `CCOc1cc(CC(=O)N[C@@H](CC(C)C)c2ccccc2N2CCCCC2)ccc1C(=O)O`, the “viability (% of control)” value was 119%.
Regarding `CC(C)c1ccc2oc3nc(N)c(C(=O)O)cc3c(=O)c2c1`, the “viability (% of control)” value was 121%.
With `COc1ccc(C2(C#N)CCC(C(=O)O)CC2)cc1OC1CCCC1` (stereo not given), the Potency is 18.7 µM (active).
As for `C[C@@H](c1ncncc1F)[C@](O)(Cn1cncn1)c1ccc(F)cc1F`, the “viability (% of control)” value was 125%.
